# Results filed as inconclusive are left out. The source made the active and inactive calls. The calls were made as follows, unless noted: active = hit-call score of the fitted dose curve at least 0.9, where 1 is the maximum; inconclusive = response in the unintended direction; inactive = score below 0.9.
# Experiments:
# [1] = molecular target: human Peroxisome Proliferator-activated Receptor alpha (PPARa), PPARA (gene 5465) (UniProt Q07869); test: ATG_PPARa_TRANS: Attagene TRANS-FACTORIAL HepG2 Assay for human Peroxisome Proliferator-activated Receptor alpha (PPARa) (AID 2283001)
# human Peroxisome Proliferator-activated Receptor alpha (PPARa), PPARA (gene 5465), sequence (Q07869 whole entry, looked up, the tested form may be a part): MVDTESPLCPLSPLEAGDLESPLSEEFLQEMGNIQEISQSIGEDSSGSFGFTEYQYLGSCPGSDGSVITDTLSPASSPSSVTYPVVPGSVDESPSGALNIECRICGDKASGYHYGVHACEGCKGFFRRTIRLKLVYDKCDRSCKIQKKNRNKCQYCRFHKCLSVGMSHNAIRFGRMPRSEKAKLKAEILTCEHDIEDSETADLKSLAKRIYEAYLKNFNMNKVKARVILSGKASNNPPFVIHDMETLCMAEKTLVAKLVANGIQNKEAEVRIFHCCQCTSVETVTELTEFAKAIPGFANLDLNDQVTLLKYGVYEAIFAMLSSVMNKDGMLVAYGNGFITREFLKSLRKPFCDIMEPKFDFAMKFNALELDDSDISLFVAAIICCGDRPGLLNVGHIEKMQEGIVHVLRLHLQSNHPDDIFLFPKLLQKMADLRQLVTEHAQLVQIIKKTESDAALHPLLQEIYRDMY
# Summary of the method: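 Reporter transcripts from GAL4-UAS units in transfected HepG2 were quantified 24 h after dosing. Detection used reverse transcription, PCR, fluorescent primer extension and capillary electrophoresis, with DMSO as baseline.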
# [2] = molecular target: human Peroxisome Proliferator-activated Receptor delta (PPARd), PPARD (gene 5467) (UniProt Q03181); test: ATG_PPARd_TRANS: Attagene TRANS-FACTORIAL HepG2 Assay for human Peroxisome Proliferator-activated Receptor delta (PPARd) (AID 2283002)
# human Peroxisome Proliferator-activated Receptor delta (PPARd), PPARD (gene 5467), sequence (Q03181 whole entry, looked up, the tested form may be a part): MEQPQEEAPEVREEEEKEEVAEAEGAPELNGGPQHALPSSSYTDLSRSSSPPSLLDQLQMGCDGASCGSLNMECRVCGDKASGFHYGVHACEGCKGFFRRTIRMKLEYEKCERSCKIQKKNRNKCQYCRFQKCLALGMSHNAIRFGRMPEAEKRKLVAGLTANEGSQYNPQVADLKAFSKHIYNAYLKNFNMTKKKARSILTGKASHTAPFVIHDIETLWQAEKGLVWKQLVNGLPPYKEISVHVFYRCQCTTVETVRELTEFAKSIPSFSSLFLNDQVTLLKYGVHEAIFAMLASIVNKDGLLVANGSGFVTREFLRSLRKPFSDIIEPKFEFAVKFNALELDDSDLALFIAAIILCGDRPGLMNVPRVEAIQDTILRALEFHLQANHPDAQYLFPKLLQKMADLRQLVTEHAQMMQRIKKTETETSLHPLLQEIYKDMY
# Summary of the method: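 Read-out is induced reporter mRNA, quantified by RT-PCR with fluorescent labelling and capillary electrophoresis after 24 h dosing. Cells are HepG2 transiently carrying multiple GAL4-UAS reporter units driven by exogenous NR-GAL4 chimeras; DMSO serves as baseline.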
# [3] = read-out: Intercellular Adhesion Molecule 1 (ICAM1), ICAM1 (gene 3383); test: BSK_3C_ICAM1: BioMAP Diversity Plus: 3C Assay for Intercellular Adhesion Molecule 1 (ICAM1) Biomarker Activity (AID 2283003; active = hit-call score of the fitted dose curve at least 0.9, where 1 is the maximum; inactive = score below 0.9); settings: primary human endothelial cells (HUVEC); actives raise or lower the signal
# Summary of the method: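 Primary human umbilical vein endothelial cells in the BioMAP 3C system were exposed to chemicals for 24 h, then ICAM-1 was quantified by ELISA. Activity was fitted bidirectionally against the DMSO negative control baseline.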
# [4] = molecular target: human Retinoic Acid Receptor beta (RARb), RARB (gene 5915) (UniProt P10826); test: ATG_RARb_TRANS: Attagene TRANS-FACTORIAL HepG2 Assay for human Retinoic Acid Receptor beta (AID 2283004)
# human Retinoic Acid Receptor beta (RARb), RARB (gene 5915), sequence (P10826 whole entry, looked up, the tested form may be a part): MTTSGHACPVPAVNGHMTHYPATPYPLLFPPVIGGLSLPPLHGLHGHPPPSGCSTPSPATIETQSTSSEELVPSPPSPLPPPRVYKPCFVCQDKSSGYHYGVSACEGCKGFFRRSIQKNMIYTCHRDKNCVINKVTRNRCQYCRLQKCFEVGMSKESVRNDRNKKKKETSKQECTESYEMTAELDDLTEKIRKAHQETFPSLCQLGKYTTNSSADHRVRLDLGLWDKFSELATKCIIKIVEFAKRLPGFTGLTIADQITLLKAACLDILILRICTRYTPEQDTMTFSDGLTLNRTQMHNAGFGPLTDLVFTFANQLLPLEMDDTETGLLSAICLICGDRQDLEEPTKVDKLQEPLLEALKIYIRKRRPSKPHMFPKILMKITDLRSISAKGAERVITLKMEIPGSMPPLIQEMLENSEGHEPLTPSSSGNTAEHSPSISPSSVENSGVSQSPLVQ
# Summary of the method: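 Fluorescent capillary-electrophoresis detection of GAL4-UAS reporter mRNA defines the endpoint, with induction over DMSO-treated wells scored as activity. Transiently transfected human hepatoma HepG2 cells expressing exogenous NR–Gal4 proteins are exposed to test chemicals for 24 h.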
# [5] = molecular target: Retinoic acid receptor alpha (Homo sapiens) (UniProt P10276); test: ATG_RARa_TRANS: Attagene TRANS-FACTORIAL HepG2 Assay for human Retinoic Acid Receptor alpha (RARa) (AID 2283005);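 as to AC50: potency for increased reporter signal meaning RARa activation over DMSO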
# Retinoic acid receptor alpha (Homo sapiens), sequence (P10276 whole entry, looked up, the tested form may be a part): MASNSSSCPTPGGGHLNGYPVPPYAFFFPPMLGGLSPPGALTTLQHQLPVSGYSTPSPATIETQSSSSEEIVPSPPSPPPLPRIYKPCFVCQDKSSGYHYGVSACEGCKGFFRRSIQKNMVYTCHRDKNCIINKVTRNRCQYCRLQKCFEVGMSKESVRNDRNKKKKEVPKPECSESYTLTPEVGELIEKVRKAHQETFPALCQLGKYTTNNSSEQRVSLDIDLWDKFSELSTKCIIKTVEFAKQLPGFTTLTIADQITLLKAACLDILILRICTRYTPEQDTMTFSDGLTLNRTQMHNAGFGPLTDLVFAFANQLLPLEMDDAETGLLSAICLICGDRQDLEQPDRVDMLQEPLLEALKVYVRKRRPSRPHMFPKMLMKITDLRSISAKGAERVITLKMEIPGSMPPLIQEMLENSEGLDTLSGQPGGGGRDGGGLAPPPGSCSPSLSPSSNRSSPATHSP
# Summary of the method: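 Reporter transcripts, measured by RT-PCR with fluorescent labeling and capillary electrophoresis after 24 h dosing, reflect activity of an exogenous human RARa–GAL4 fusion in transiently transfected HepG2. Fitted for increase relative to DMSO.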
# [6] = BSK_3C_Proliferation: Cell Proliferation Assessment in the BioMAP Diversity Plus: 3C Assay (AID 2283006; active = hit-call score of the fitted dose curve at least 0.9, where 1 is the maximum; inactive = score below 0.9;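 as to AC50: potency may reflect either rise or fall in cell number versus DMSO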); settings: primary human endothelial cells (HUVEC)
# Summary of the method: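 Human umbilical vein endothelial cells were grown sub-confluent and exposed to chemical for 48 h, then fixed with 10% TCA and stained with 0.1% sulforhodamine B; absorbance at 560 nm gave relative cell number, fitted bidirectionally against DMSO baseline.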
# [7] = molecular target: Peroxisome proliferator-activated receptor gamma (Homo sapiens) (UniProt P37231); test: ATG_PPARg_TRANS: Attagene TRANS-FACTORIAL HepG2 Assay for human Peroxisome Proliferator-activated Receptor-gamma (PPARg) (AID 2283007)
# Peroxisome proliferator-activated receptor gamma (Homo sapiens), sequence (P37231 whole entry, looked up): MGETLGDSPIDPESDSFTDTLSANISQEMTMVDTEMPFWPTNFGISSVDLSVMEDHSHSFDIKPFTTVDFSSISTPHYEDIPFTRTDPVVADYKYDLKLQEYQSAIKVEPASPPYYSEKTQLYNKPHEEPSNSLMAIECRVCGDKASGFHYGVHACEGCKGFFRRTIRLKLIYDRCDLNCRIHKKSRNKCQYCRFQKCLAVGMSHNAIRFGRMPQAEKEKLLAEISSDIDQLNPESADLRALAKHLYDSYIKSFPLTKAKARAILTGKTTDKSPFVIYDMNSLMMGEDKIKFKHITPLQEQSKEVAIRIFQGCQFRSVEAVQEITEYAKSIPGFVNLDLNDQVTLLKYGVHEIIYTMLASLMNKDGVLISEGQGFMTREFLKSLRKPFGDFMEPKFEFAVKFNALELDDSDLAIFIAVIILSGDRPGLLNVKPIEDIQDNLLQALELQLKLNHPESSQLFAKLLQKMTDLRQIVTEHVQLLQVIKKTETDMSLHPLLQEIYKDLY
# Summary of the method: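 Multiplexed reporter transcription units in HepG2, 24 h dosing, reporter transcripts quantified by fluorescent RT-PCR and capillary electrophoresis. Increase over DMSO scored.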
# [8] = molecular target: Nuclear receptor subfamily 1 group I member 2 (Homo sapiens) (UniProt O75469); test: ATG_PXR_TRANS: Attagene TRANS-FACTORIAL HepG2 Assay for human Pregnane X Receptor (PXR) (AID 2283008)
# Nuclear receptor subfamily 1 group I member 2 (Homo sapiens), sequence (O75469 whole entry, looked up, the tested form may be a part): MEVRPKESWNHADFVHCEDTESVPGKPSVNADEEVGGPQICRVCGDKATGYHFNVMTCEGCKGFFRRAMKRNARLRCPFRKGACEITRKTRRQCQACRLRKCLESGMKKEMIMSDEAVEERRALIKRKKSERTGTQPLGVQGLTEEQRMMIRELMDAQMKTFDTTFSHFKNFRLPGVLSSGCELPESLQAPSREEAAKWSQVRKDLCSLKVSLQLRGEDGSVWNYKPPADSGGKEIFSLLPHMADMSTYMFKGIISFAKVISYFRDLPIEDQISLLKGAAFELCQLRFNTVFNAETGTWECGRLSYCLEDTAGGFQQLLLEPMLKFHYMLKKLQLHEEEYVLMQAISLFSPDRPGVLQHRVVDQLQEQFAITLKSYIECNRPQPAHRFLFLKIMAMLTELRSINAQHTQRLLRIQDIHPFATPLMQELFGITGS
# Summary of the method: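 Fluorescence intensity of FAM-labelled, HpaI-digested reporter amplicons, separated by capillary electrophoresis, quantifies induction. HepG2 cells with PXR-Gal4 trans-reporter system were exposed 24 h; DMSO defines baseline.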
# [9] = molecular target: human Retinoic Acid Receptor gamma (RARg), RARG (gene 5916) (UniProt P13631); test: ATG_RARg_TRANS: Attagene TRANS-FACTORIAL HepG2 Assay for human Retinoic Acid Receptor gamma (RARg) (AID 2283009)
# human Retinoic Acid Receptor gamma (RARg), RARG (gene 5916), sequence (P13631 whole entry, looked up, the tested form may be a part): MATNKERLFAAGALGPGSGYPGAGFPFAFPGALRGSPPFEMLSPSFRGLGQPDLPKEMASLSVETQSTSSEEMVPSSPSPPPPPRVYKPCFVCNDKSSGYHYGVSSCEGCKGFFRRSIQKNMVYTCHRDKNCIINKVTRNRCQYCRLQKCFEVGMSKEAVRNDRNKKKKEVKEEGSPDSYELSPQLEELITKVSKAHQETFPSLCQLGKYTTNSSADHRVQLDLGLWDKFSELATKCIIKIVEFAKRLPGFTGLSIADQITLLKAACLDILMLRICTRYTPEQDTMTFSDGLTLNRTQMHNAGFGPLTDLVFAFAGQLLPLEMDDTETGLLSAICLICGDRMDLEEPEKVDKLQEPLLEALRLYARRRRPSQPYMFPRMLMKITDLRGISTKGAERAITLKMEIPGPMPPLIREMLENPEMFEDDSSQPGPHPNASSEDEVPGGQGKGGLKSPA
# Summary of the method: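 HepG2 cells transiently transfected with multiplexed reporter units expressing chimeric RARg-GAL4 and GAL4-UAS-driven reporters; 24 h compound exposure. Reporter mRNA quantified by RT-PCR with fluorescent labelling and capillary electrophoresis; gain-of-signal fitted relative to DMSO baseline.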
# [10] = molecular target: human RAR-related Orphan Receptor beta (RORb), RORB (gene 6096) (UniProt Q92753); test: ATG_RORb_TRANS: Attagene TRANS-FACTORIAL HepG2 Assay for human RAR-related Orphan Receptor beta (RORb) (AID 2283010)
# human RAR-related Orphan Receptor beta (RORb), RORB (gene 6096), sequence (Q92753 whole entry, looked up, the tested form may be a part): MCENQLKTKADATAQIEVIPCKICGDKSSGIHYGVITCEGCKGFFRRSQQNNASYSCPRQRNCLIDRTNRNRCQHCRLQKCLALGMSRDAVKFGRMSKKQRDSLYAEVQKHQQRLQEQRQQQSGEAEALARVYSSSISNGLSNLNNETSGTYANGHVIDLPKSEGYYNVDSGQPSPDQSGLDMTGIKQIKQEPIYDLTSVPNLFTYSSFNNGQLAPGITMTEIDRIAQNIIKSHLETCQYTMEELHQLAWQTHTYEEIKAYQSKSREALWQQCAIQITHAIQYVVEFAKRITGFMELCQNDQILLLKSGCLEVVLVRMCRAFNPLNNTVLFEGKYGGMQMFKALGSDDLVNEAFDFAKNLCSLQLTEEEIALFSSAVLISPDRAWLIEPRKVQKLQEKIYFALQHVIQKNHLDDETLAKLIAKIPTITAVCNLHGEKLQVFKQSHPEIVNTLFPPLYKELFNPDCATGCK
# Summary of the method: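 HepG2 cells were transiently transfected with multiplexed GAL4-UAS reporter units expressing chimeric nuclear receptor–GAL4 proteins, then dosed for 24 h. Reporter mRNA was quantified by RT-PCR with fluorescent labelling and capillary electrophoresis; gain of signal was fitted relative to DMSO.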
smiles,measurement,setting,value
CC(C)=CC1C(C(=O)OCc2coc(Cc3ccccc3)c2)C1(C)C (stereo not drawn),outcome,[1],inactive
same,outcome,[2],inactive
same,outcome,[3],inactive
same,outcome,[4],inactive
same,outcome,[5],inactive
same,AC50,[6],10.3 µM (active)
same,AC50,[7],13.1 µM (active)
same,outcome,[8],inactive
same,outcome,[9],inactive
CCOc1cc(C(C)(C)C)ccc1C1COC(c2c(F)cccc2F)=N1 (stereo not drawn),outcome,[1],inactive
same,outcome,[3],inactive
same,outcome,[4],inactive
same,AC50,[5],3.63 µM (active)
same,AC50,[6],14.4 µM (active)
same,outcome,[7],inactive
same,outcome,[8],inactive
same,outcome,[9],inactive
Nc1c(Cl)c(Cl)nc(C(=O)O)c1Cl,outcome,[1],inactive
same,outcome,[3],inactive
same,outcome,[6],inactive
same,outcome,[7],inactive
CCCN(CC)CC1COC2(CCC(C(C)(C)C)CC2)O1 (stereo not drawn),outcome,[1],inactive
same,outcome,[2],inactive
same,outcome,[3],inactive
same,outcome,[6],inactive
same,outcome,[8],inactive
same,outcome,[9],inactive
same,outcome,[10],inactive
CN/C(=N\[N+](=O)[O-])NCc1cnc(Cl)s1,outcome,[1],inactive
same,outcome,[3],inactive
same,outcome,[5],inactive
same,outcome,[6],inactive
same,outcome,[8],inactive
CCN(CC)c1nc(C)cc(OP(=S)(OC)OC)n1,outcome,[1],inactive
same,outcome,[2],inactive
same,outcome,[3],inactive
same,outcome,[4],inactive
same,outcome,[5],inactive
same,AC50,[6],28.7 µM (active)
same,AC50,[7],46.1 µM (active)
same,AC50,[8],13.8 µM (active)
same,outcome,[9],inactive
O=C1C2CC=CCC2C(=O)N1SC(Cl)(Cl)Cl (stereo not drawn),outcome,[1],inactive
same,outcome,[2],inactive
same,outcome,[3],inactive
same,outcome,[5],inactive
same,AC50,[6],32.4 µM (active)
same,outcome,[7],inactive
same,outcome,[8],inactive
same,outcome,[10],inactive
O=C(O)c1c(Cl)ccc2cc(Cl)cnc12,outcome,[1],inactive
same,outcome,[3],inactive
same,outcome,[6],inactive
same,outcome,[7],inactive
COP(=S)(OC)SCn1nnc2ccccc2c1=O,outcome,[1],inactive
same,outcome,[2],inactive
same,outcome,[3],inactive
same,outcome,[4],inactive
same,outcome,[6],inactive
same,outcome,[7],inactive
same,outcome,[8],inactive
same,outcome,[10],inactive
O=P(O)(O)CCCl,outcome,[1],inactive
same,outcome,[2],inactive
same,outcome,[3],inactive
same,outcome,[4],inactive
same,outcome,[5],inactive
same,outcome,[6],inactive
same,outcome,[7],inactive
same,outcome,[8],inactive
same,outcome,[9],inactive
CN=C=S,outcome,[1],inactive
same,outcome,[2],inactive
same,outcome,[3],inactive
same,outcome,[5],inactive
same,outcome,[6],inactive
same,AC50,[7],50 µM (active)
same,outcome,[8],inactive
N#CN=C1SCCN1Cc1ccc(Cl)nc1,outcome,[1],inactive
same,outcome,[2],inactive
same,outcome,[3],inactive
same,outcome,[5],inactive
same,outcome,[6],inactive
same,outcome,[7],inactive
same,outcome,[8],inactive
same,outcome,[10],inactive
Cc1cnc(C2=NC(C)(C(C)C)C(=O)N2)c(C(=O)O)c1 (stereo not drawn),outcome,[1],inactive
same,outcome,[3],inactive
same,outcome,[5],inactive
same,outcome,[6],inactive
same,outcome,[7],inactive
same,AC50,[8],50 µM (active)
same,outcome,[9],inactive
same,outcome,[10],inactive
CS(=O)(=O)c1ccc(C(=O)C2C(=O)CCCC2=O)c([N+](=O)[O-])c1,outcome,[1],inactive
same,outcome,[2],inactive
same,outcome,[3],inactive
same,outcome,[6],inactive
same,outcome,[7],inactive
same,outcome,[8],inactive
Cn1c(-c2ccccc2)cc(-c2ccccc2)[n+]1C,outcome,[1],inactive
same,outcome,[2],inactive
same,outcome,[3],inactive
same,outcome,[6],inactive
CS(=O)(=O)c1cc(C(F)(F)F)ccc1C(=O)c1cnoc1C1CC1,outcome,[1],inactive
same,outcome,[3],inactive
same,outcome,[4],inactive
same,outcome,[5],inactive
same,outcome,[6],inactive
same,AC50,[7],14.2 µM (active)
same,outcome,[8],inactive
same,outcome,[9],inactive
COCC(=O)N(c1c(C)cccc1C)C(C)C(=O)OC (stereo not drawn),outcome,[1],inactive
same,outcome,[3],inactive
same,outcome,[5],inactive
same,outcome,[6],inactive
same,outcome,[7],inactive
same,outcome,[8],inactive
COCc1cnc(C2=NC(C)(C(C)C)C(=O)N2)c(C(=O)O)c1 (stereo not drawn),outcome,[1],inactive
same,outcome,[3],inactive
same,outcome,[4],inactive
same,outcome,[5],inactive
same,outcome,[6],inactive
same,outcome,[7],inactive
same,outcome,[8],inactive
same,outcome,[9],inactive
same,outcome,[10],inactive
CC(C)N1C(=O)c2ccccc2NS1(=O)=O,outcome,[1],inactive
same,outcome,[2],inactive
same,outcome,[3],inactive
same,outcome,[6],inactive
same,outcome,[7],inactive
same,outcome,[8],inactive
Cc1ccc(N=CN(C)C=Nc2ccc(C)cc2C)c(C)c1,outcome,[1],inactive
same,AC50,[3],30.3 µM (active)
same,outcome,[4],inactive
same,AC50,[6],15.3 µM (active)
same,outcome,[8],inactive
Cc1nc(N(C)C)nc(OC(=O)N(C)C)c1C,outcome,[1],inactive
same,outcome,[2],inactive
same,outcome,[3],inactive
same,outcome,[6],inactive
same,outcome,[7],inactive
same,outcome,[8],inactive
same,outcome,[9],inactive
same,outcome,[10],inactive
CC(C)Oc1cccc(NC(=O)c2ccccc2C(F)(F)F)c1,outcome,[1],inactive
same,outcome,[2],inactive
same,outcome,[3],inactive
same,outcome,[4],inactive
same,outcome,[5],inactive
same,outcome,[6],inactive
same,AC50,[7],30.9 µM (active)
same,AC50,[8],23.4 µM (active)
same,outcome,[9],inactive
same,outcome,[10],inactive
O=c1n(Cl)c(=O)n(Cl)c(=O)n1Cl,outcome,[1],inactive
same,outcome,[2],inactive
same,outcome,[3],inactive
same,outcome,[4],inactive
same,outcome,[5],inactive
same,outcome,[6],inactive
same,outcome,[7],inactive
same,outcome,[8],inactive
same,outcome,[9],inactive
same,outcome,[10],inactive
COc1cc(Cl)c(OC)cc1Cl,outcome,[1],inactive
same,outcome,[3],inactive
same,outcome,[4],inactive
same,outcome,[5],inactive
same,outcome,[6],inactive
same,outcome,[7],inactive
same,outcome,[8],inactive
same,outcome,[9],inactive
COC(=O)c1c(C(F)F)nc(C(F)(F)F)c(C2=NCCS2)c1CC(C)C,outcome,[1],inactive
same,outcome,[2],inactive
same,outcome,[3],inactive
same,outcome,[4],inactive
same,AC50,[6],36.9 µM (active)
same,AC50,[7],45.5 µM (active)
same,AC50,[8],0.431 µM (active)
CCCCC(C#N)(Cn1cncn1)c1ccc(Cl)cc1 (stereo not drawn),outcome,[1],inactive
same,outcome,[3],inactive
same,outcome,[4],inactive
same,AC50,[5],19.7 µM (active)
same,outcome,[6],inactive
same,outcome,[7],inactive
same,outcome,[8],inactive
same,outcome,[9],inactive
CCOc1nc(C(Cl)(Cl)Cl)ns1,outcome,[1],inactive
same,outcome,[3],inactive
same,outcome,[4],inactive
same,outcome,[5],inactive
same,outcome,[6],inactive
same,outcome,[7],inactive
same,outcome,[8],inactive
same,outcome,[9],inactive
same,outcome,[10],inactive
COP(=O)(OC)O/C(C)=C/C(=O)N(C)C,outcome,[1],inactive
same,outcome,[2],inactive
same,outcome,[3],inactive
same,outcome,[6],inactive
same,outcome,[7],inactive
same,outcome,[8],inactive
same,outcome,[9],inactive
same,outcome,[10],inactive
Cc1cc(C)nc(Nc2ccccc2)n1,outcome,[1],inactive
same,outcome,[2],inactive
same,outcome,[3],inactive
same,outcome,[4],inactive
same,outcome,[5],inactive
same,outcome,[6],inactive
same,outcome,[7],inactive
same,outcome,[8],inactive
same,outcome,[10],inactive
CC1(C)CON(Cc2ccccc2Cl)C1=O,outcome,[1],inactive
same,outcome,[2],inactive
same,outcome,[3],inactive
same,outcome,[4],inactive
same,outcome,[5],inactive
same,outcome,[6],inactive
same,outcome,[7],inactive
same,outcome,[8],inactive
same,outcome,[9],inactive
same,outcome,[10],inactive
CC(C)C1(C)N=C(c2ncccc2C(=O)O)NC1=O (stereo not drawn),outcome,[1],inactive
same,outcome,[2],inactive
same,outcome,[3],inactive
same,outcome,[6],inactive
same,outcome,[7],inactive
same,outcome,[10],inactive
CCOc1nc(F)cc2nc(S(=O)(=O)Nc3c(Cl)cccc3Cl)nn12,outcome,[1],inactive
same,outcome,[2],inactive
same,outcome,[3],inactive
same,outcome,[6],inactive
same,AC50,[7],24.6 µM (active)
same,outcome,[8],inactive
N#Cc1c(Cl)cccc1Cl,outcome,[1],inactive
same,outcome,[2],inactive
same,outcome,[3],inactive
same,outcome,[6],inactive
same,outcome,[7],inactive
same,AC50,[8],72.3 µM (active)
